The supplement of paper PMC7411640

System: MDA-MB-468
Assay: phospho-S6 immunofluorescence (DAPI-normalised), per-plate z-score; higher = higher phospho-S6 signal (less pathway suppression)
Details: 24 h
Procedure: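 GPCR-targeted compound library (MedChemExpress HY-L006) tested on MDA-MB-468 PTEN-null TNBC cells in 384-well plates at 0.1, 1 or 10 uM, combined with vehicle, GDC0941 450 nM or lapatinib 1 uM, for 24 h. Phospho-S6 (S240/244) immunofluorescence normalised to DAPI and expressed as a per-plate z-score; values are the mean of biological triplicates.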

Row | SMILES | phospho-S6 immunofluorescence (z-score) (co-treatment: GDC0941 450 nM) | phospho-S6 immunofluorescence (z-score) (co-treatment: lapatinib 1 uM) | phospho-S6 immunofluorescence (z-score) (co-treatment: vehicle)
1 | COc1ccc(S(=O)(=O)Nc2c(C)cc(C)cc2C)cc1 (compound 10 µM) | 0.04 | -0.37 | -1.05
2 | CCOc1nc2cccc(C(=O)O)c2n1Cc1ccc(-c2ccccc2-c2nnn[nH]2)cc1 [Candesartan] (compound 10 µM) | 1 | 0.32 | 0.19
3 | CCOC(=O)N[C@@H]1CC[C@@H]2[C@@H](C1)C[C@H]1C(=O)O[C@H](C)[C@H]1[C@H]2/C=C/c1ccc(-c2cccc(F)c2)cn1 [Vorapaxar] (compound 10 µM) | -5.92 | -11.6 | -9.84
4 | CCCNS(=O)(=O)Nc1ncnc(OCCOc2ncc(Br)cn2)c1-c1ccc(Br)cc1 [Macitentan] (compound 10 µM) | 0.32 | 0.71 | -0.16
5 | CN(C)CC/C=C1/c2ccccc2Sc2ccc(Cl)cc21 [Chlorprothixene] (compound 10 µM) | 0.1 | -3.66 | 0.41
6 | CC(=O)[C@H]1CC[C@H]2[C@@H]3CC=C4C[C@@H](O)CC[C@]4(C)[C@H]3CC[C@]12C [Pregnenolone] (compound 10 µM) | 1.58 | 1.58 | 0.85
7 | COc1cc(/C=C/C(=O)NCCn2c(C(F)(F)F)cc3ccccc32)cc(OC)c1OC (compound 10 µM) | -3.69 | -6.85 | -8.39
8 | O=C(C[S+]([O-])Cc1ccco1)NC/C=C\COc1cc(CN2CCCCC2)ccn1 (centres undefined) [Lafutidine] (compound 10 µM) | -0.67 | 0.02 | -0.32
9 | Cn1c(=O)c2c(ncn2CC(O)CO)n(C)c1=O (centres undefined) [Diphylline] (compound 10 µM) | -0.54 | -0.14 | -0.15
10 | Cc1cc2c(cc1Cl)N(C(=O)Nc1ccc(Oc3cccnc3C)nc1)CC2 (compound 10 µM) | -3.98 | -5.09 | -1.44
11 | CC(C)C[C@H](NC(=O)[C@H](CC(C)C)NC(=O)[C@H](Cc1ccccc1)NC(=O)[C@@H](N)CO)C(=O)N[C@@H](CCCN=C(N)N)C(=O)N[C@@H](CC(N)=O)C(=O)O (compound 10 µM) | -1.01 | -0.25 | 0.03
12 | CCC(=O)OCC(=O)[C@@]1(OC(=O)CC)[C@@H](C)C[C@H]2[C@@H]3CCC4=CC(=O)C=C[C@]4(C)[C@@]3(Cl)[C@@H](O)C[C@@]21C [Beclometasone dipropionate] (compound 10 µM) | 0.45 | 0.54 | 0.15
13 | COc1ccc(CC(C)NCC(O)c2ccc(O)c(NC=O)c2)cc1 (centres undefined) [Formoterol (Fumarate)] (compound 10 µM) | 1.08 | 0.77 | 0.16
